Assay [1] deals with Calcium/calmodulin-dependent protein kinase type 1 (Homo sapiens) (UniProt Q14012). The following applies: at 1 µM.
Assay [2] shares this target. The following applies: at 10 µM.
Assay [3] has as its target Calcium/calmodulin-dependent protein kinase type II subunit beta (Homo sapiens) (UniProt Q13554). As to conditions: at 1 µM.
Assay [4] has the same target. As to conditions: at 10 µM.
Assay [5] has as its target Calcium/calmodulin-dependent protein kinase type II subunit gamma (Homo sapiens) (UniProt Q13555). The following applies: at 1 µM.
For assay [6] the target is unchanged. The following applies: at 10 µM.
For assay [7], the target named is Calcium/calmodulin-dependent protein kinase type II subunit delta (Homo sapiens) (UniProt Q13557). The following applies: at 1 µM.
For assay [8] the target is unchanged. As to conditions: at 10 µM.
For assay [9], the target named is T1, Calcium/calmodulin-dependent protein kinase type IV (Homo sapiens) (UniProt Q16566).
T1 sequence (whole entry): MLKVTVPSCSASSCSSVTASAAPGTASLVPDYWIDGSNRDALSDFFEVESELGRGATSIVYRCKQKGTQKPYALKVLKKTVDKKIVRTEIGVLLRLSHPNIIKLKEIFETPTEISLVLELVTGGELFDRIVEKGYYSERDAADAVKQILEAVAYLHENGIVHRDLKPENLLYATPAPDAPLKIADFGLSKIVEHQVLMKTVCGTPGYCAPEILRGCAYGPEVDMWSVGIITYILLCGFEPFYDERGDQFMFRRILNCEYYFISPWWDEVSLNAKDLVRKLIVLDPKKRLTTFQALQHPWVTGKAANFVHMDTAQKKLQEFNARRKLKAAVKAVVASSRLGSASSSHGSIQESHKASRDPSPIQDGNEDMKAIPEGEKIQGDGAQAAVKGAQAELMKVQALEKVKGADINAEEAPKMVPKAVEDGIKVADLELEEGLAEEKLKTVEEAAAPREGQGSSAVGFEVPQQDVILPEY
As to conditions: at 1 µM.

The target of assay [10] is T1, Calcium/calmodulin-dependent protein kinase type IV (Homo sapiens). As to conditions: at 10 µM.
For assay [11], the target named is T2, Serine/threonine-protein kinase DCLK2 (Homo sapiens) (UniProt Q8N568).
T2 sequence (whole entry): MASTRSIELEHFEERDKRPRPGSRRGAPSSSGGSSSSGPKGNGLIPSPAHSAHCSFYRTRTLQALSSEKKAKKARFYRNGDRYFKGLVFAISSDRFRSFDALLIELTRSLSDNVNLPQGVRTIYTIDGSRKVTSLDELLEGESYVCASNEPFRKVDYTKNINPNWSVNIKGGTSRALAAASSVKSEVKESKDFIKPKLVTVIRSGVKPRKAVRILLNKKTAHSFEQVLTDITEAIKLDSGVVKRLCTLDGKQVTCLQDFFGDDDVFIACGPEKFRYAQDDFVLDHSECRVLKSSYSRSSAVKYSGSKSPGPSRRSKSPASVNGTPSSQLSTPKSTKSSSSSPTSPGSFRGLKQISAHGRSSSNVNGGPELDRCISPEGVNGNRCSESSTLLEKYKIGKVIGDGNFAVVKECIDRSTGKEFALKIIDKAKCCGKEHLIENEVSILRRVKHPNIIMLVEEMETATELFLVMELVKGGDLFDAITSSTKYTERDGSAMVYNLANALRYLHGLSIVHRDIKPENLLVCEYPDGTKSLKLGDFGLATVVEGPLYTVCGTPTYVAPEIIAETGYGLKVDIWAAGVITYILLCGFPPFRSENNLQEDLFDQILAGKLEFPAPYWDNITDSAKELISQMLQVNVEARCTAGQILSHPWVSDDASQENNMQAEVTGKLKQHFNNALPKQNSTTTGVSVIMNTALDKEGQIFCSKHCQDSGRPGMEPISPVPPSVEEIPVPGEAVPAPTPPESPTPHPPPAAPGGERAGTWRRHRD
The following applies: at 1 µM.

Assay [12] deals with T2, Serine/threonine-protein kinase DCLK2 (Homo sapiens). The following applies: at 10 µM.
In assay [13] the target is Death-associated protein kinase 1 (Homo sapiens) (UniProt P53355). The following applies: at 10 µM.
Assay [14] has as its target Death-associated protein kinase 2 (Homo sapiens) (UniProt Q9UIK4). The following applies: at 1 µM.
Assay [15] has the same target. The following applies: at 10 µM.
The target in assay [16] is T3, Discoidin domain-containing receptor 2 (Homo sapiens) (UniProt Q16832).
T3 sequence (whole entry): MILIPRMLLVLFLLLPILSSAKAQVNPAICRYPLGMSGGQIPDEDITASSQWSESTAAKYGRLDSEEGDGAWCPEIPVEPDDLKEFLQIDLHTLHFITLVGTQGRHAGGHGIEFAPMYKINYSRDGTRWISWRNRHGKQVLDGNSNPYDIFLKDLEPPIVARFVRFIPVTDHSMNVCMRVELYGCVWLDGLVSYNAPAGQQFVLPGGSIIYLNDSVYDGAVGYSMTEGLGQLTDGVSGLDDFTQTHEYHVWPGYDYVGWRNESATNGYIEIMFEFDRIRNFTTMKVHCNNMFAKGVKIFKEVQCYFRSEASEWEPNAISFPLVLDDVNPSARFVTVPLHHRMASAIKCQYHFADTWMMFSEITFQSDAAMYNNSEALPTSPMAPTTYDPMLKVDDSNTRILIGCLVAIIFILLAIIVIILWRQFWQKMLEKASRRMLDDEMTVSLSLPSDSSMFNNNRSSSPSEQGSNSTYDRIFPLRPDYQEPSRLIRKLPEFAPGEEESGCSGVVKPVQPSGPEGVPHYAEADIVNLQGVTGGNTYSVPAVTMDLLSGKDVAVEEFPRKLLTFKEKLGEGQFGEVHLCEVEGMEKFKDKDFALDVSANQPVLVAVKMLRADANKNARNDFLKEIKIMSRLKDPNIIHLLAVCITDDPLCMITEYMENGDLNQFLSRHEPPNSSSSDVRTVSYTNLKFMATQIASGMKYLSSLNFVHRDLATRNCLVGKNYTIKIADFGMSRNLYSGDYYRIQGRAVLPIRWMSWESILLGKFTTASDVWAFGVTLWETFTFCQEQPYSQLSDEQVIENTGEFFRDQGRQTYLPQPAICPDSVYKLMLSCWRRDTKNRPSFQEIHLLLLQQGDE
The following applies: at 1 µM.

The target in assay [17] is T3, Discoidin domain-containing receptor 2 (Homo sapiens). As to conditions: at 10 µM.
For assay [18], the target named is T4, Myotonin-protein kinase (Homo sapiens) (UniProt Q09013).
T4 sequence (whole entry): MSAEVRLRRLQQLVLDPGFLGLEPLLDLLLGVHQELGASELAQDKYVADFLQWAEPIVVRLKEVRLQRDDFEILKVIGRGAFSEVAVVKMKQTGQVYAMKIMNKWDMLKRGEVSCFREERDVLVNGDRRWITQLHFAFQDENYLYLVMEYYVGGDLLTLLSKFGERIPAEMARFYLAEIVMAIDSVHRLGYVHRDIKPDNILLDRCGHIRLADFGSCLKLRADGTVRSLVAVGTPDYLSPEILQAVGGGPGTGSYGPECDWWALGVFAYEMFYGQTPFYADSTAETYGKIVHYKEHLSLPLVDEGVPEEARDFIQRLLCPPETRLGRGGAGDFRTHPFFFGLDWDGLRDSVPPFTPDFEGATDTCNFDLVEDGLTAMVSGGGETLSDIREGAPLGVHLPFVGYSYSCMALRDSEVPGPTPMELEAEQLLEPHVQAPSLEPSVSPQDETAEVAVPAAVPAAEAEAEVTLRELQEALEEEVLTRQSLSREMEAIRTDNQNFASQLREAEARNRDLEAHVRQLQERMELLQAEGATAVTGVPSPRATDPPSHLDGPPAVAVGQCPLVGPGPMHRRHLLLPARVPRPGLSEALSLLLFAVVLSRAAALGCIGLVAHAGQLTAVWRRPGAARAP
As to conditions: at 10 µM.

The target in assay [19] is T5, Serine/threonine-protein kinase 17A (Homo sapiens) (UniProt Q9UEE5).
T5 sequence (whole entry): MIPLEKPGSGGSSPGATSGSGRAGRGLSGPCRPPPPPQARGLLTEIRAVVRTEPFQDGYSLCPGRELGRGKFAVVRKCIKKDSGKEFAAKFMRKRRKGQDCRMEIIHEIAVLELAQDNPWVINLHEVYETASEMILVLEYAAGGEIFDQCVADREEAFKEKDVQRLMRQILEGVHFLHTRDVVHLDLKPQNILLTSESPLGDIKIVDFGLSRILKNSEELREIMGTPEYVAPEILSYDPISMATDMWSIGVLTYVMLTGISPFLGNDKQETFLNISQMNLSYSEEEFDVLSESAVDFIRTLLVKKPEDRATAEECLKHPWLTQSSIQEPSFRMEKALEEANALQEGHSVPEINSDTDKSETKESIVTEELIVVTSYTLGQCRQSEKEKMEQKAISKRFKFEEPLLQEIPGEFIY
As to conditions: at 1 µM.

Assay [20] addresses T4, Myotonin-protein kinase (Homo sapiens). The following applies: at 1 µM.

Drawing on ChEMBL document CHEMBL2218924, “A broad activity screen in support of a chemogenomic map for kinase signalling research and drug discovery” (Biochem J, 2013), this text covers residual activity for 6 compounds.

One may read the residual activity as the signal under treatment as a percentage of the control signal.

Sequence of Calcium/calmodulin-dependent protein kinase type II subunit gamma (Homo sapiens) (Q13555 whole entry): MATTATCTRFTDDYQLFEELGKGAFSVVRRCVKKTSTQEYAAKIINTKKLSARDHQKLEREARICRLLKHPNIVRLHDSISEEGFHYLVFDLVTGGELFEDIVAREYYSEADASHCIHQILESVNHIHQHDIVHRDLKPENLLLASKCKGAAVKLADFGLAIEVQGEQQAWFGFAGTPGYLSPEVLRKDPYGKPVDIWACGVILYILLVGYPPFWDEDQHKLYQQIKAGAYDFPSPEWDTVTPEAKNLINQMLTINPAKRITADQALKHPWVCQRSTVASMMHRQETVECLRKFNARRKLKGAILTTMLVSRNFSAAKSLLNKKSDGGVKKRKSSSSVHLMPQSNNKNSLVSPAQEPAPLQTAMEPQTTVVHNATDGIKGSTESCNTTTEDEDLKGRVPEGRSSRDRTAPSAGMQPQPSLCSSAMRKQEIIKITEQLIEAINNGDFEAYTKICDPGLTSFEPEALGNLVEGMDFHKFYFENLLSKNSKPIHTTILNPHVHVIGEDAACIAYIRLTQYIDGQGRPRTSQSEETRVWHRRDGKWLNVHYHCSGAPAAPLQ
Sequence of Death-associated protein kinase 2 (Homo sapiens) (Q9UIK4 whole entry, looked up): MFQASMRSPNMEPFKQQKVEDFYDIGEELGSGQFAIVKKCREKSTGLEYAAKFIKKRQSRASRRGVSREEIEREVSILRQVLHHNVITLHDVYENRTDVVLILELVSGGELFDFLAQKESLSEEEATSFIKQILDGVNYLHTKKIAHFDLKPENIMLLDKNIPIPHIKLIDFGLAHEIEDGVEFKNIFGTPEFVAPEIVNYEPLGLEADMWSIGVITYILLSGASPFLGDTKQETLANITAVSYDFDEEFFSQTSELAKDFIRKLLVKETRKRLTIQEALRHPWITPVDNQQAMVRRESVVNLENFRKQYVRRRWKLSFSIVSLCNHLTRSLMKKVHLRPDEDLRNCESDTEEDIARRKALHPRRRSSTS
Sequence of Calcium/calmodulin-dependent protein kinase type 1 (Homo sapiens) (Q14012 whole entry, looked up): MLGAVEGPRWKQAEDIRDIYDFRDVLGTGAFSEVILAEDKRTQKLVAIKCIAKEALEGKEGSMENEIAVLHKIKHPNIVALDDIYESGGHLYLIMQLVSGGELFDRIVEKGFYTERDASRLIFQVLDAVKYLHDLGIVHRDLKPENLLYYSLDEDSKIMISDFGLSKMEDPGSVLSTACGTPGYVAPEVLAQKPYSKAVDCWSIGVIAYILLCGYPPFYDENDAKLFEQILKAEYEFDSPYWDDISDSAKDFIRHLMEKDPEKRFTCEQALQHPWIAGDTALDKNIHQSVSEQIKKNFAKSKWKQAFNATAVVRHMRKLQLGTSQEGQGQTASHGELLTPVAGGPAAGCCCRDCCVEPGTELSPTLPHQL
Sequence of Calcium/calmodulin-dependent protein kinase type II subunit delta (Homo sapiens) (Q13557 whole entry): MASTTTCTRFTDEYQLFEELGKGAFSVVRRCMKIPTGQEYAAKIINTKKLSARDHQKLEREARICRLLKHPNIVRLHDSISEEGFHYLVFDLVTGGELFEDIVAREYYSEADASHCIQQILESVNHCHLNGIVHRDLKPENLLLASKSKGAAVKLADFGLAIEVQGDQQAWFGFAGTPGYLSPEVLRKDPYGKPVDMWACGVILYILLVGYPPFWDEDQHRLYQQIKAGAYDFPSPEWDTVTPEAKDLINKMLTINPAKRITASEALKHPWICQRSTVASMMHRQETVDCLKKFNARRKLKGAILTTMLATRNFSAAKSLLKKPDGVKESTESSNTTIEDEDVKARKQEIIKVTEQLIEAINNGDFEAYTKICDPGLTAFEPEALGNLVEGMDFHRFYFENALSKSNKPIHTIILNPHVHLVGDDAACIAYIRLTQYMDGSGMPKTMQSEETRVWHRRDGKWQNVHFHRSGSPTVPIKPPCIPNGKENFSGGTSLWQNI
Sequence of Calcium/calmodulin-dependent protein kinase type II subunit beta (Homo sapiens) (Q13554 whole entry): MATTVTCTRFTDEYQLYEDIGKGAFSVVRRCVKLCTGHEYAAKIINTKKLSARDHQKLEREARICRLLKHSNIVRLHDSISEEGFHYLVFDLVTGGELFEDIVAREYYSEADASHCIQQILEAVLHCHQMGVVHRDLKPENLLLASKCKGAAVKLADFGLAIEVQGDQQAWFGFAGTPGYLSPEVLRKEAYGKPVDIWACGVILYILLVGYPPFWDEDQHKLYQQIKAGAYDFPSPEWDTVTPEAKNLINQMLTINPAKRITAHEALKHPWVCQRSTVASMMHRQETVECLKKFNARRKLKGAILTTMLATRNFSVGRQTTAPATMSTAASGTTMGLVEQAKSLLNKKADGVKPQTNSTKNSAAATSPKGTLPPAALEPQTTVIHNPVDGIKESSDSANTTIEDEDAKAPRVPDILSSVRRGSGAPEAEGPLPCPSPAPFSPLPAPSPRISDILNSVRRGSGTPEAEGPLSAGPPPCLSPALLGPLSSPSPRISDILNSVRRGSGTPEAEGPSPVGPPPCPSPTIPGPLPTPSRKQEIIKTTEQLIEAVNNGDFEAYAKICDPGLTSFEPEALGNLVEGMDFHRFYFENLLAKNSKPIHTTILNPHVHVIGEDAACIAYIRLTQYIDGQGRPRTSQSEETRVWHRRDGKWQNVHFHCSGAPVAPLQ
Sequence of Death-associated protein kinase 1 (Homo sapiens) (P53355 whole entry, looked up): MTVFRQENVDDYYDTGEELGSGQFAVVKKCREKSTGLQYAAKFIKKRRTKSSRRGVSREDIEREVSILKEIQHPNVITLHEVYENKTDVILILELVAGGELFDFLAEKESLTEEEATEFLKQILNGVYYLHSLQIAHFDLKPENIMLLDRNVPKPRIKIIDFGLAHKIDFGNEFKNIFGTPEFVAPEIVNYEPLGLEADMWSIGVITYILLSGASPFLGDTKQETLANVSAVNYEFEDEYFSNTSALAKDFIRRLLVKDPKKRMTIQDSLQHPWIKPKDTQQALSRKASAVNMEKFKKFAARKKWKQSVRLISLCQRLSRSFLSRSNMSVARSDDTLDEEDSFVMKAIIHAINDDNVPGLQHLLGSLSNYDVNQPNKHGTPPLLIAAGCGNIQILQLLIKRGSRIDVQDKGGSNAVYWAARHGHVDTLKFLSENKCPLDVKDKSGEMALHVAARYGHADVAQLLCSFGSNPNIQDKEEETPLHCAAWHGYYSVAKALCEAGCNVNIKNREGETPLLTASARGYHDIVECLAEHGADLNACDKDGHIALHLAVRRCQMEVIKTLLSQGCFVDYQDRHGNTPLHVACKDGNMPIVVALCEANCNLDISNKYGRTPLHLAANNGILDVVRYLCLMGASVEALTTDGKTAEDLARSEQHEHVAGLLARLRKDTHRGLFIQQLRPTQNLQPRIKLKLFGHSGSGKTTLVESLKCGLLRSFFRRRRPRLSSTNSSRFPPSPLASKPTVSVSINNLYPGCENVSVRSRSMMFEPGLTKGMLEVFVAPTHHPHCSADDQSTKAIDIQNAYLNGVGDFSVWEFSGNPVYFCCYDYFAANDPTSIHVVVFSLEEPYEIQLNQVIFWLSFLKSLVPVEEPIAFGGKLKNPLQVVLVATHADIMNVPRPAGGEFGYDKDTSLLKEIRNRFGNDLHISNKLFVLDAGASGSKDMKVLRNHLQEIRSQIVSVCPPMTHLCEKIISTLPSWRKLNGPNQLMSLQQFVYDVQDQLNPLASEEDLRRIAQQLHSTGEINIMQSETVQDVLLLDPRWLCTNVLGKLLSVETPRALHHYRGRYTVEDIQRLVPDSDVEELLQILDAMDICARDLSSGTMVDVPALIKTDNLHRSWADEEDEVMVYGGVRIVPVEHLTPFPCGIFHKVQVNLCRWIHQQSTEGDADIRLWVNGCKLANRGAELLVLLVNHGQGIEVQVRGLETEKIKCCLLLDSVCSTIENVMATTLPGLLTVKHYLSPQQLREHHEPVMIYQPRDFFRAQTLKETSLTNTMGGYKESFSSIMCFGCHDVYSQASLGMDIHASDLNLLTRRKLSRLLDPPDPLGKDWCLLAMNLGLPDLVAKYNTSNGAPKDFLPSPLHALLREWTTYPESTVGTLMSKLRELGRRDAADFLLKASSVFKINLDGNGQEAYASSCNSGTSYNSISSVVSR

As for `NCCNc1ncc(C(N)=O)c(Nc2cccc(C(F)(F)F)c2)n1`, the residual activity in assay [1] was 20%; in assay [2], -5%; in [3] it was 73%; in assay [4], 23%; in [5] it was 55%; in [6], 3%. In addition, the residual activity in assay [7] stood at 51%; in assay [8] it was 9%; in assay [9], 114%; in assay [10], 72%; in assay [11], 73%; in assay [12], 66%.

As to `Cn1sc(=O)n(Cc2ccccc2)c1=O`, the residual activity in assay [1] amounted to 75%; in assay [2] it was 67%; in assay [3] it was 92%; in [4] it was 83%; in assay [7], 98%; in [8] it was 90%. The residual activity in [9] worked out at 73%; in assay [10], 51%; in [13], 80%; in assay [14], 97%; in assay [15] it was 99%; in assay [11] it was 100%. Besides, the residual activity stood at 90% in [12], 78% in [16], 90% in assay [17] and 81% in assay [18].

For `O=c1cc(N2CCOCC2)oc2c1ccc1ccccc12`, the residual activity in [1] was determined as 104%; in [2] it was 72%; in assay [3], 103%; in [4], 72%; in assay [5], 104%; in assay [6], 81%. Further, the residual activity in assay [7] came to 99%; in [8] it was 75%; in assay [10], 103%; in [13], 84%; in [14] it was 92%; in [15], 80%. The residual activity came to 83% in [11]; 87% in [12]; 106% in [16]; 105% in [17]; 92% in [19].

Regarding `O=C(NC(NC(=S)Nc1ccc(F)c([N+](=O)[O-])c1)C(Cl)(Cl)Cl)C(c1ccccc1)c1ccccc1` (stereo unspecified), the residual activity in assay [1] is 99%; in [2], 91%; in assay [3], 91%; in [4], 72%; in assay [5] it was 99%; in assay [6] it was 89%. The residual activity in [7] stood at 99%; in [8] it was 82%; in assay [13] it was 71%; in assay [14] it was 95%; in assay [15] it was 78%; in assay [11], 136%. Further, the residual activity turned out to be 86% in assay [12], 102% in assay [16], 90% in assay [17] and 71% in assay [20].

As to `O=C(c1ccccc1)c1ccc(N2CCOCC2)cc1O`, the residual activity in [1] came out at 95%; in assay [2], 98%; in [4], 71%; in assay [6], 78%; in [7], 100%; in assay [8] it was 76%. Besides, the residual activity turned out to be 111% in assay [9]; 100% in assay [13]; 89% in assay [14]; 64% in [11]; 93% in assay [12]; 111% in assay [16]. In addition, the residual activity worked out at 93% in [17] and 138% in assay [20].

Regarding `NC(=O)Nc1sc(-c2ccc(F)cc2)cc1C(N)=O`, the residual activity in [1] was 74%; in assay [2], 18%; in assay [3], 86%; in assay [4], 40%; in assay [5], 82%; in assay [6], 32%. Moreover, the residual activity in assay [7] worked out at 83%; in [8], 31%; in [10], 72%; in assay [13], 70%; in [14], 95%; in assay [15], 64%. In addition, the residual activity in [11] came out at 96%; in assay [12], 78%; in assay [17], 40%; in assay [19], 69%.
